Test results reported in PubChem BioAssay (NCI).
The panel holds about 79,000 compounds, 15% with a hit somewhere; the sample as a whole holds those more often. Unmarked numbers belong to inactive results. Active and inactive are the calls of the source. No stated cut-off is given here; in the data, active means growth inhibition above about 70%; inactive means the rest.

What was measured:
[1] = NCI Yeast Anticancer Drug Screen. Data for the rad50 strain (AID 155);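 further: 0% = growth of vehicle-only cultures of the same strain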; conditions: S. cerevisiae rad50 strain growth inhibition; at 50.0 µM; active compounds read high
Procedure, shortened: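 Genetically altered yeast (DNA repair pathway); compound treatment; growth inhibition vs vehicle ctrl.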

[2] = NCI Yeast Anticancer Drug Screen. Data for the mec2-1 strain (AID 157); conditions: S. cerevisiae mec2-1 strain, at 50.0 µM, active compounds read high
Procedure, shortened: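 Strain: mec2-1 (DNA repair/cell cycle alteration). Compound exposure, then growth measured; inhibition expressed relative to vehicle.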

[3] = NCI Yeast Anticancer Drug Screen. Data for the sgs1 mgt1 strain (AID 161);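 further: 0% = growth of cultures given vehicle only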; conditions: S. cerevisiae sgs1 mgt1 strain, at 50.0 µM, active compounds read high
Procedure, shortened: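 Test agents were incubated with a DNA-repair-mutant yeast strain. Growth was then read and compared against vehicle-treated controls.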

[4] = NCI Yeast Anticancer Drug Screen. Data for the cln2 rad14 strain (AID 165);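 further: 0% = growth equal to vehicle treated cultures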; conditions: S. cerevisiae cln2 rad14 strain, at 50.0 µM, active compounds read high
Procedure, shortened: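 Compounds are applied to the cln2 rad14 yeast strain, and growth is then compared with that of vehicle-treated cultures to give inhibition.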

[5] = NCI Yeast Anticancer Drug Screen. Data for the bub3 strain (AID 167); conditions: S. cerevisiae bub3 mutant strain, at 50.0 µM, active compounds read high
Procedure, shortened: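 Yeast carrying a defined mutation is treated with each compound, and growth is compared with that of vehicle-exposed cells to give inhibition.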

[6] = NCI Yeast Anticancer Drug Screen. Data for the mlh1 rad18 strain (AID 175); conditions: S. cerevisiae mlh1 rad18 strain growth inhibition; at 50.0 µM; active compounds read high
Procedure, shortened: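 Read-out is yeast growth inhibition, calculated against vehicle-only controls. The compound was applied to a strain engineered with DNA damage repair alterations.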

Compound | growth inhibition [1] [%] | growth inhibition [2] [%] | growth inhibition [3] [%] | growth inhibition [4] [%] | growth inhibition [5] [%] | growth inhibition [6]
Cc1cc(N(CCC#N)S(=O)(=O)c2ccccc2)ccc1/C=C1\N=C(c2ccc(Cl)cc2)OC1=O | -4.5 | 6.9 | 7.8 | -18.6 | -2.7 | 17.4%
O=C(Nc1cccc([N+](=O)[O-])c1)C(=O)C(C(=O)c1ccccc1F)C1OC(=O)C2C=CC=CC21 (stereo unspecified) | 5.5 | 15.9 | 16.1 | 11.7 | -32.9 | -19.9%
OC1CCC2OC12 (stereo unspecified) | 7.3 | 0.55 | 18.2 | 0.4 | -1.3 | 2%
C=C(C)CN(CC(=C)C)c1nc(N)nc(N)n1 | -35.2 | -2.95 | -21.9 | -43.5 | -2.1 | -13.1%
CC(=O)Oc1ccc(C(=O)c2ccc(OC(C)=O)cc2)cc1 | -7.5 | -16.6 | 6.25 | -22.4 | -4.45 | 22.2%
CS(=O)(=O)OC1CCC2CCCC1(C(=O)O)C2 (stereo unspecified) | 2.4 | -6.6 | -0.75 | -30 | -5.2 | 9.25%
CS(=O)(=O)OCC1CCCCCCCCCCC12SCCCS2 (stereo unspecified) | -30.9 | -22.7 | -3.25 | 20.4 | -23.6 | -45.9%
O=C(c1ccncc1)C(C(c1ccccc1)N1CCOCC1)N1CCOCC1 (stereo unspecified) | 25.8 | 8.25 | 34 | 39.5 | 13.6 | 4.4%
CCN(CC)C(=O)c1ccc(O)c(OC)c1 | 17.7 | 17 | 7.3 | 7.65 | -7.3 | -4.3%
CCN(CC)C(=O)CCn1ccc(=O)[nH]c1=O | -52.4 | -33.4 | -25.8 | 9.55 | -2.75 | -5.35%
CC1CC(=O)Oc2ccccc21 (stereo unspecified) | 35.5 | 5.7 | 3.8 | -3.35 | 5.95 | 1.5%
COc1cc2c(C)nc3c4cc5c(cc4ccc3c2cc1OC)OCO5 | -12.4 | 8.2 | 18.2 | -41.9 | 40.2 | 1%
O=[N+]([O-])c1cccc(C2OCC3(CO2)COC(c2cccc([N+](=O)[O-])c2)OC3)c1 (stereo unspecified) | 2.95 | -21.8 | 6.5 | 10.2 | -3.1 | 10.8%
OCCCSc1ccccc1SCCCO | -1.4 | -2.45 | 3.5 | -1.7 | 3.75 | 5.1%
CCOC1OCCCC1C(OCC)C(C)C (stereo unspecified) | 39 | 14.7 | 19.4 | 9.35 | -0.7 | 12.4%
O=C(Nc1ccc(F)cc1)C(=O)C(C1OC(=O)c2ccccc21)[N+](=O)[O-] (stereo unspecified) | 14.9 | 6.15 | 8.7 | 14.1 | 10.8 | 15.8%
CCC(C)CN1C(=O)NC(C)(Cc2ccccc2)C1=O (stereo unspecified) | 18.6 | 1.25 | 1.15 | 16.8 | 7.85 | 4.25%
CC(=O)/C=C/c1ccc(C)cc1 | 27.1 | 9.9 | 8.75 | 4.15 | 20.6 | 10.7%

Compound | growth inhibition [1] [%] | growth inhibition [2] [%] | growth inhibition [3] [%] | growth inhibition [4] [%] | growth inhibition [5] [%] | growth inhibition [6]
S=C(Nc1ccc(I)cc1)SCc1ccc2c(c1)OCO2 | 32.5 | 14.4 | 25.5 | 32.2 | -3.65 | 23.8%
ClC(Cl)C1OCCCO1 | -32.4 | -17.4 | -23.2 | -41.1 | 12.2 | -8.25%
O=C(/C=C\c1ccc(/C=C\C(=O)c2ccccc2O)cc1)c1ccccc1O | 8.5 | -13.3 | -8.75 | -3.75 | 22.2 | -23.3%
CN(C)OC(=O)Nc1cccc([N+](=O)[O-])c1 | 19.1 | 13.3 | 14.1 | -82.8 | 4.8 | -2.6%
CCOC(=O)Oc1ccc(Cl)cc1Cl | 3.2 | 14.1 | 2.55 | 5.2 | -4.4 | -3.8%
C[C@H]1CC[C@@]2(OC1)O[C@H]1C[C@H]3[C@@H]4CC[C@@H]5C[C@@H](OC6OC(CO)C(O)C(O)C6OC6OC(CO)C(O)C(O)C6O)CC[C@]5(C)[C@H]4CC[C@]3(C)[C@H]1[C@@H]2C (stereo partly specified) | 54.2 | 68.4 | 37.8 | 19.3 | -16.2 | 90.5% (active)
COC(=O)C1C(C)C1c1ccc2c(c1)OCO2 (stereo unspecified) | 2.65 | 2.05 | -0.7 | -3.7 | -0.7 | -25.5%
O=C(Cl)c1cc(-c2ccccc2)nc2c(Cl)cccc12 | 46.1 | 39.4 | 43 | 39.1 | 40.5 | 38%
CC1=NC(C(=O)O)CC1C (stereo unspecified) | 1.15 | 4 | -5.35 | -7.7 | 1.45 | -1.3%
CC(C=O)CCC(C)(O)C=O (stereo unspecified) | -9.4 | -7.8 | -7 | 8.65 | -10.5 | 1.45%
CC/C(C)=C1/CC(C)(C)N=C1C | -11.7 | -43.5 | -10 | -20.6 | -12.2 | -22.6%
C1#CCSCC#CCSC1 | 14.2 | 3.4 | 11.1 | 24.2 | 40 | 24%
O=S1(=O)C2CCC(Br)C1CCC2Br (stereo unspecified) | 9.65 | 13.8 | 7.65 | 14.2 | -2.65 | 10.9%
Cc1cc(NS(=O)(=O)c2ccc(Nc3c4ccccc4nc4c(C(=O)NCCN(C)C)ccc(Cl)c34)cc2)no1 | -9.25 | 17.1 | -2.4 | 6.1 | -3.25 | 63.5%
Oc1ccc(N=Nc2ccccc2)c(O)c1 | 54 | 29.1 | 43.5 | -18.9 | 46 | 64%
C=CCCCCCCCC(O)C1C[C@H](O)C(CCCCC)O1 (stereo partly specified) | -0.8 | -16.9 | 9.25 | 1.15 | -17.2 | -5%
O=C1c2ccccc2-c2ccc(N3C(=O)c4c(Br)c(Br)c(Br)c(Br)c4C3=O)cc21 | 10.6 | -2.2 | 12.9 | -36.8 | -4.6 | -17.5%
C1=Nc2ccccc2/C1=C/c1c[nH]c2ccccc12 | 11.2 | -10.1 | 5.2 | 17.9 | 1.05 | 17.9%
